Assay [1] concerns C33A. Put plainly: Primary qHTS to identify gynecologic anti-cancer compounds using libraries of approved drugs and bioactive compounds (AID 1345084). Also: nearly all actives have a fitted effect of over 55% in size. The conditions noted are these: Gynecologic cancer cell panel viability, ATPlite luminescence, 48 h; series mostly up to 57.5 µM. Put shortly:
(§1)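 Five-point cytotoxicity, 48 h drug exposure at 37 C, 5% CO2, on cells seeded 16 h beforehand. ATP content read by ATPlite luminescence.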
For orientation: In qHTS, concentration-response curves come from the screen itself.

Assay [2] relates to Es-2. The assay is described as above. To be noted: Gynecologic cancer cell panel viability, ATPlite luminescence, 48 h; series mostly up to 57.5 µM. Put shortly: as §1
(In general: ATP-based viability assays read luminescence as a measure of living cells.)

Assay [3] concerns MKL-1. Put plainly: qHTS assay to identify novel small-molecules to repurpose for Merkel cell carcinoma treatment (AID 1296009). Also: nearly all actives have a fitted effect of over 60% in size. To be noted: MCC and control cell lines, CellTiter-Glo viability, 72 h; series mostly up to 46 µM. Put shortly:
(§2)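 Cells were incubated with compound for 72 hr at 37 degree celsius before CellTiter-Glo addition. Luminescence was normalized with no-cell wells as full cytotoxicity and DMSO as baseline.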

In assay [4] the test system is MKL-2. The description is as above. The conditions noted are these: MCC and control cell lines, CellTiter-Glo viability, 72 h; series mostly up to 46 µM. Put shortly: as §2
Assay [5] deals with WaGa. The description is as above. To be noted: MCC and control cell lines, CellTiter-Glo viability, 72 h; series mostly up to 46 µM. Put shortly: as §2
Assay [6] deals with CASKI. As to the kind of experiment: Primary qHTS to identify gynecologic anti-cancer compounds using libraries of approved drugs and bioactive compounds (AID 1345084). Also: nearly all actives have a fitted effect of over 55% in size. To be noted: Gynecologic cancer cell panel viability, ATPlite luminescence, 48 h; series mostly up to 57.5 µM. Put shortly: as §1
For assay [7], the system named is UISO. As to the kind of experiment: qHTS assay to identify novel small-molecules to repurpose for Merkel cell carcinoma treatment (AID 1296009). Also: nearly all actives have a fitted effect of over 60% in size. The conditions noted are these: MCC and control cell lines, CellTiter-Glo viability, 72 h; series mostly up to 46 µM. Put shortly:
as §2

The test system of assay [8] is CAOV3. Put plainly: Primary qHTS to identify gynecologic anti-cancer compounds using libraries of approved drugs and bioactive compounds (AID 1345084). Also: nearly all actives have a fitted effect of over 55% in size. The conditions noted are these: Gynecologic cancer cell panel viability, ATPlite luminescence, 48 h; series mostly up to 57.5 µM. Put shortly:
as §1

The test system of assay [9] is NIH3T3. Put plainly: qHTS assay to identify novel small-molecules to repurpose for Merkel cell carcinoma treatment (AID 1296009). Also: nearly all actives have a fitted effect of over 60% in size. To be noted: MCC and control cell lines, CellTiter-Glo viability, 72 h; at 44.8 µM (top of the series) unless noted. Put shortly: as §2

Results filed as inconclusive are left out. Calls of active or inactive are those of the source. Calls follow the shape of the dose curve; as a rule, active = well fitted curve in the direction sought with a large enough effect; inconclusive = small, poorly fitted or top-dose-only effect, or another doubt; inactive = no such curve, though single readings can be large; an effect the other way counts as inactive or inconclusive.
Potency is read from the fitted curve at half-maximal effect.

On to `C/C=C(/C)C(=O)O[C@H]1C(C)=C2[C@H]([C@@H]1OC(=O)CCCCCCC)[C@@](C)(OC(C)=O)C[C@H](OC(=O)CCC)[C@@]1(O)[C@H]2OC(=O)[C@@]1(C)O`, for which the Potency in assay [1] was 20 µM (active); in [2], 0.316 µM (active).

As to `CC(C)[C@H]1C(=O)N[C@H](CO)Cc2c[nH]c3cccc(c23)N1C`, the Potency result in assay [3], in assay [4] and in assay [5] was “inactive” each time.

As for `COc1ccc2c(c[n+](C)c3c4cc5c(cc4ccc23)OCO5)c1OC`, the figures for the Potency in assay [3], in assay [4] and in assay [5] were 2.35 µM (active), 0.743 µM (active) and 3.32 µM (active), respectively.

Consider `CC(C)Oc1cccc(NC(=O)c2ccccc2C(F)(F)F)c1`, for which the Potency entry in [3] and in [6] was “inactive” each time. For the same molecule, in [5], the Potency is 38.6 µM (active).

In the case of `Cc1c(N)nc([C@H](CC(N)=O)NC[C@@H](N)C(N)=O)nc1C(=O)N[C@H](C(=O)N[C@@H](C)[C@H](O)[C@@H](C)C(=O)N[C@@H](C(=O)NCCc1nc(-c2nc(C(=O)NCCC[S+](C)C)cs2)cs1)[C@@H](C)O)C(O[C@H]1O[C@H](CO)[C@H](O)[C@@H](O)[C@@H]1O[C@H]1O[C@H](CO)[C@@H](O)[C@H](OC(N)=O)[C@H]1O)c1cnc[nH]1` (some centres undefined), the Potency result in [4] was “inactive”. Further, the Potency in assay [5] is 3.72 µM (active).

Consider `CCOP(=O)(NC(C)C)Oc1ccc(SC)c(C)c1` (centres undefined), for which the Potency entry in assay [3], in assay [4], in assay [7], in [1], in assay [6] and in [2] was “inactive” throughout.

For the molecule `CCOC(=O)Nc1ccc(NCc2ccc(F)cc2)cc1N`, the Potency result in [1], in assay [6] and in assay [2] was “inactive” in each case.

`CC(=Cc1csc(C)n1)[C@@H]1C[C@H]2O[C@]2(C)CCC[C@H](C)[C@@H](O)[C@@H](C)C(=O)C(C)(C)[C@@H](O)CC(=O)O1`: the Potency result in assay [3], in assay [4] and in [5] was “inactive” each time.

Turning to `COc1nn(CSP(=S)(OC)OC)c(=O)s1`, the values for the Potency in [3], in assay [4] and in [7] were 24.3 µM (active), 24.3 µM (active) and 38.6 µM (active), respectively. Besides, the Potency result in assay [1] and in assay [6] was “inactive” throughout.

In the case of `Cc1c(C(=O)Nc2cccc(C(F)(F)F)c2)cc(-c2ccccc2)n1CCCN1CCOCC1`, the Potency entry in [3], in assay [1], in assay [8] and in assay [2] was “inactive” in each case.

Consider `S=C(NC1CCCCC1)N1CCC(c2cnc[nH]2)CC1`, for which the Potency result in [1], in assay [6] and in assay [2] was “inactive” each time.

On to `Cc1ccccc1-n1c(Cn2ncc3c(N)ncnc32)nc2cccc(C)c2c1=O`, for which the Potency result in [4], in assay [1], in assay [8], in assay [6] and in assay [2] was “inactive” throughout. In [9], the outcome was inactive. Besides, in [7], the Potency is 1.32 µM (active).

As to `COc1cc([C@@H]2c3cc4c(cc3[C@@H](O)C3COC(=O)C32)OCO4)cc(OC)c1O` (some centres undefined), the Potency in assay [3] was 2.35 µM (active); in [7] it was 0.0526 µM (active); in assay [5] it was 0.0526 µM (active).

On to `CC(C)[C@]12O[C@H]1[C@@H]1O[C@]13[C@]1(O[C@H]1C[C@H]1C4=C(CC[C@@]13C)C(=O)OC4)[C@@H]2O`, for which the Potency is 0.708 µM (active) in [1], 0.199 µM (active) in [6] and 0.1 µM (active) in assay [2].

For the molecule `COc1ccc(C(=O)c2c(C)n(CCN3CCOCC3)c3cc(I)ccc23)cc1`, the Potency in assay [4] is 1.48 µM (active). Also, the molecule was called inactive in assay [9]. In addition, in assay [5], the Potency result is “inactive”.

With `CC(C)(O)C(=O)Nc1ccc([N+](=O)[O-])c(C(F)(F)F)c1`, the Potency entry in assay [3] and in assay [7] was “inactive” in each case. Besides, the molecule was called inactive in [9].

Consider `CCC1(CCC(C)C)C(=O)NC(=O)NC1=O`, for which the Potency result in assay [1], in assay [6] and in assay [2] was “inactive” throughout.

`COc1ccc(N(C(=O)Oc2c(C)cccc2C)c2ccnc(Nc3ccc(N4CCN(C)CC4)cc3)n2)c(OC)c1`: the Potency in [3] was 13.2 µM (active). Also, the Potency entry in assay [7] and in assay [6] was “inactive” in each case.

Consider `COCC1(CO)C(=O)C2CCN1CC2` (centres undefined), for which the results for the Potency in assay [3] and in assay [5] were 2.09 µM (active) and 1.32 µM (active), respectively.

As to `O=C(O)CCCOc1ccc(Cl)cc1Cl`, the Potency result in assay [1], in assay [8], in assay [6] and in assay [2] was “inactive” throughout.

With `O=S(=O)(CC1CS1)c1ccc(Oc2ccccc2)cc1` (centres undefined), the Potency in assay [3] is 23.5 µM (active); in assay [4] it was 16.6 µM (active); in assay [5], 20.9 µM (active).

Turning to `C[C@@H]1O[C@@H](O[C@@H]2C=C3CC[C@@H]4[C@@H](CC[C@]5(C)[C@H](c6ccc(=O)oc6)CC[C@@]45O)[C@@]3(C)CC2)[C@H](O)[C@H](O)[C@H]1O`, the Potency in assay [3] was 0.105 µM (active); in [4] it was 0.132 µM (active); in [5] it was 0.0418 µM (active).

Regarding `Nc1ccc(Cl)cc1N`, the Potency entry in assay [7] and in assay [2] was “inactive” throughout.

Take `CO[C@H]1CCC(O[C@H]2C[C@H]([C@]3(C)CC[C@]4(C[C@H](O)[C@@H](C)[C@@H]([C@@H](C)C=C(C)C(=O)[C@H](C)C[C@H](C)C(=O)O)O4)O3)O[C@]3(O[C@@H]([C@H]4O[C@@](O)(CO)[C@H](C)C[C@H]4C)C[C@H]3C)[C@H]2C)O[C@H]1C` (some centres undefined): the Potency in assay [3] was 0.935 µM (active); in [4], 0.662 µM (active); in assay [5] it was 0.935 µM (active).

Regarding `CCCCCCCCCCCCCCCC[N+](C)(C)C`, the Potency in [3] was 0.944 µM (active); in [4], 0.75 µM (active); in assay [5] it was 2.37 µM (active); in assay [6] it was 20 µM (active).

Turning to `CC(=O)O[C@@]12CO[C@H]1C[C@H](O)[C@@]1(C)C(=O)[C@H](O)C3=C(C)[C@@H](O)C[C@@](O)([C@@H](OC(=O)c4ccccc4)[C@@H]21)C3(C)C`, the Potency entry in [4] is “inactive”. Further, the Potency in assay [7] was 4.18 µM (active).

Take `CC(C)(C)C(O)C(Oc1ccc(Cl)cc1)n1cncn1` (centres undefined): the Potency entry in [1], in assay [6] and in [2] was “inactive” each time.

For `C=CCC1=C(C)C(OC(=O)C2C(C=C(C)C)C2(C)C)CC1=O` (centres undefined), the Potency result in assay [1], in assay [6] and in assay [2] was “inactive” in each case.

`CC1=C(O)C(=O)C=C2C1=CC=C1[C@@]2(C)CC[C@@]2(C)[C@@H]3C[C@](C)(C(=O)O)CC[C@]3(C)CC[C@]12C`: in [7], the Potency was 3.72 µM (active).

Consider `O=[N+]([O-])c1cc([N+](=O)[O-])c2ccccc2c1`, for which the Potency entry in [3], in assay [4], in assay [8], in [6] and in assay [2] was “inactive” in each case.

For `CCNC(=O)C[C@@H]1N=C(c2ccc(Cl)cc2)c2cc(OC)ccc2-n2c(C)nnc21`, the Potency in [4] was 1.66 µM (active); in [5] it was 5.9 µM (active). The Potency entry in assay [1], in assay [8] and in assay [6] was “inactive” each time.

Turning to `COc1ccc2c(c1)CN(C)CC2c1ccc(Cl)c(Cl)c1` (centres undefined), the Potency entry in assay [3], in assay [7] and in assay [5] was “inactive” throughout.

As to `CC(=O)NCCc1c[nH]c2ccccc12`, in [9], the outcome was “inactive [at 92 µM]”. In addition, the Potency result in assay [1], in assay [6] and in assay [2] was “inactive” in each case.

The values are drawn from PubChem BioAssay (NCATS).
